The target in experiment [1] is T1, Aspartate--tRNA(Asp/Asn) ligase (Mycobacterium tuberculosis (strain ATCC 25618 / H37Rv)) (UniProt P9WFW3). Note: in the data most compounds retested in dose-response had high values.
T1 sequence (whole entry): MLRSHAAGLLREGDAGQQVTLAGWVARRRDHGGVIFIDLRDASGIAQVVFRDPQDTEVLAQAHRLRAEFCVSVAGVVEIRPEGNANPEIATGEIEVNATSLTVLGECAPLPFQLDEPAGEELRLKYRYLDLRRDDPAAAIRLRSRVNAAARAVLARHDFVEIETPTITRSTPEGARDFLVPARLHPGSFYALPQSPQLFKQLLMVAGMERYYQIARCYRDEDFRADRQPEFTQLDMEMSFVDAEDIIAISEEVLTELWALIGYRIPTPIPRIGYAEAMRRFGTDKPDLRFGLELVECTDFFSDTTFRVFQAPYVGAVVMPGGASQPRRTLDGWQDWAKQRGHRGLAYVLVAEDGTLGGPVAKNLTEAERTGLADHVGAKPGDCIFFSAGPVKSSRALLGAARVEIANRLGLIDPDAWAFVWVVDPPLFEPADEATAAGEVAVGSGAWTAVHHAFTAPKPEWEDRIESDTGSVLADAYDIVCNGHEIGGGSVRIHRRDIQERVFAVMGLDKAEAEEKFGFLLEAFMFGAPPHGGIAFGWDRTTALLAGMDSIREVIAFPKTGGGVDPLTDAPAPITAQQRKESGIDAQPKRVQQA
Kind of experiment: Assay for Asp RNA synthetase-1 from Mycobacterium tuberculosis. The format is functional. Set-up: scale not given: direction of the effect not stated beside the values. The following applies: 30 µM.

In experiment [2] the target is Shiga toxin 2 (Escherichia coli O157:H7) (UniProt P09385+P09386). Kind of experiment: E. coli 0.157:H7 Shiga Toxin SOP - stx2 screening assay. It counts as functional. Details: scale not given: direction of the effect not stated beside the values. The following applies: 30 µM.

SMILES strings stand for the structures.

On to `CCNC(=O)N1CCN(C(=O)c2cc(Cl)cc3cccnc23)CC1`, for which the Percent Effect in experiment [1] was -3.21%; in experiment [2] it was -11.9%.

On to `CC(=O)NCC1CCN(CC2CCOc3ccccc3C2)CC1` (stereo not given), for which the Percent Effect in experiment [1] amounted to 1.5%; in experiment [2], 1.04%.

For `CN1CCN(C(=O)c2cncc(CC3CCCN(C)C3)c2)CC1` (stereo not given), the Percent Effect is -1.68% in experiment [1] and -19.2% in experiment [2].

`CC(O)CN1CCC(CNCc2c[nH]nc2C(C)(C)C)CC1` (stereo not given): the Percent Effect in experiment [1] came to 0.384%; in experiment [2] it was 14.9%.

Turning to `CCN(C)S(=O)(=O)N(CC)Cc1ccc2c(c1)OCO2`, the figures for the Percent Effect in experiment [1] and in experiment [2] were 3.49% and 12.6%, respectively.

Turning to `CC(O)(CN1CCC2(CC1)OCCO2)c1cccc(C(F)(F)F)c1` (stereo not given), the Percent Effect in experiment [1] was 1.23%; in experiment [2] it was -7.35%.

For `CCCS(=O)(=O)NCc1cccnc1OCC`, the Percent Effect in experiment [1] was -1.52%; in experiment [2] it was -6.28%.

Take `CN(Cc1ccco1)C[C@H]1OC[C@@H]2CCN(Cc3cccnc3)C[C@@H]21`: the Percent Effect was 3.55% in experiment [1] and -24.2% in experiment [2].

For the compound `CN(C)Cc1nc(C(C)(C)NC(=O)C2CC(=O)N(CC3CC3)C2)no1` (stereo not given), the Percent Effect in experiment [1] was -5.01%; in experiment [2], 25.1%.

With `Cc1ccc(OCC(=O)NS(=O)(=O)c2c(C)noc2C)cc1C`, the Percent Effect in experiment [1] is -4.32%; in experiment [2], -54.6%.

Regarding `CC(C)N1CCC(Cc2cncc(-c3ccccc3C(=O)O)n2)CC1`, the figures for the Percent Effect in experiment [1] and in experiment [2] were 1.34% and 6.75%, respectively.

Take `CC(C)Oc1ncccc1CNC(=O)C1CCCN(C(=O)C2CC2)C1` (stereo not given): the Percent Effect in experiment [1] is -4.79%; in experiment [2] it was 33.3%.

Regarding `CCCc1c(C(=O)NC2CCCC2)nnn1-c1ccc(OC)cc1`, the Percent Effect in experiment [1] was -1.57%; in experiment [2], -4.2%.

For the compound `COc1ccc(NC(=O)Cn2nc(C)c(C)cc2=O)cc1OC`, the figures for the Percent Effect in experiment [1] and in experiment [2] were -0.123% and -13.1%, respectively.

With `c1cnn(CC2CCCN2c2ncnc3ccsc23)c1` (stereo not given), the Percent Effect in experiment [1] worked out at 3.64%; in experiment [2] it was 16.1%.

As to `CCCS(=O)(=O)N1CCN(c2cc(-n3cnc(C)c3C)nc(C)n2)CC1`, the figures for the Percent Effect in experiment [1] and in experiment [2] were -3.39% and -17.5%, respectively.

With `Cc1cc(C2CCCN(CCCS(=O)(=O)c3ccccc3)C2)n[nH]1` (stereo not given), the Percent Effect stood at 3.14% in experiment [1] and 4.75% in experiment [2].

For the compound `C[C@@H]1CN(C2(C(=O)N3CCCCCC3)Cc3ccccc3C2)C[C@H](C)O1`, the Percent Effect in experiment [1] was -2.09%; in experiment [2] it was 3.06%.

With `CC(C)c1n[nH]c(C2CN(C(=O)c3cccc4cn[nH]c34)CCO2)n1` (stereo not given), the Percent Effect in experiment [1] is 7.47%; in experiment [2] it was 9.23%.

As to `Cc1nc(CN2C(=O)CCC23CCN(c2ncccn2)CC3)cs1`, the values for the Percent Effect in experiment [1] and in experiment [2] were 4.19% and -30.4%, respectively.

On to `CCn1nc(C)c2nc(C(C)C)nc(NCCCO)c21`, for which the Percent Effect in experiment [1] is 3.48%; in experiment [2] it was -3.03%.

Turning to `Cc1cncc(C2CCCN(C(=O)c3scnc3C)C2)n1` (stereo not given), the Percent Effect in experiment [1] was -4.36%; in experiment [2], -1.58%.

For the compound `Cc1noc(C)c1CN1CCc2nn(C(C)C)c(=O)cc2C1`, the values for the Percent Effect in experiment [1] and in experiment [2] were 7.84% and -14%, respectively.

In the case of `Cc1cc(C(=O)N2CCC3(CCCN(CC4CC4)C3=O)C2)c(C)n1C` (stereo not given), the Percent Effect was -1.12% in experiment [1] and -7.28% in experiment [2].

In the case of `COCc1c(C(=O)NC2CCCC2)nnn1-c1ccc(C)cc1`, the Percent Effect in experiment [1] was -4.96%; in experiment [2], 10.2%.

In the case of `CNc1nc(C)c(C(=O)N2CCCCC2CN2CCCCCC2)s1` (stereo not given), the figures for the Percent Effect in experiment [1] and in experiment [2] were 1.75% and 1.34%, respectively.

Turning to `CC(C)CN1CCCC2(CCN(C(=O)c3cnccn3)C2)C1` (stereo not given), the Percent Effect was 1.03% in experiment [1] and -7.5% in experiment [2].

With `COc1ccc(CNCc2ccnc(N3CCOCC3)c2)cc1OC`, the Percent Effect in experiment [1] was -2.66%; in experiment [2] it was -52.5%.

Consider `Cc1[nH]ccc1C(=O)Nc1cccc(CN2CCC(O)CC2)c1`, for which the Percent Effect in experiment [1] is 0.958%; in experiment [2] it was -28.9%.

Take `O=S(=O)(NC1=NCN(CCc2cccs2)CN1)c1ccccc1`: the Percent Effect in experiment [1] was -3.8%; in experiment [2], -12.6%.

For the compound `Cc1ccccc1-c1cncc(C2CCN(C(C)C)CC2)n1`, the Percent Effect was -1.25% in experiment [1] and -10.3% in experiment [2].

Regarding `CC1CN(CC(=O)NC2CCCC2)CCN1c1ccc2nncn2n1` (stereo not given), the Percent Effect is -3.52% in experiment [1] and -41.8% in experiment [2].

On to `CNc1cc(N2CCCC2CNCc2ccccn2)ncn1` (stereo not given), for which the Percent Effect was 1.56% in experiment [1] and -35.2% in experiment [2].

As to `Cc1nc(CN2CCN(CC(=O)Nc3c(C)cccc3C)CC2)no1`, the Percent Effect in experiment [1] was -3.29%; in experiment [2] it was -6.23%.

Regarding `CS(=O)(=O)N1CCC2(CC1)CC(CC(=O)N1CCCC1)c1ccccc12` (stereo not given), the Percent Effect in experiment [1] was found to be 5.87%; in experiment [2], 8.75%.

As for `CCCc1nc(NCCCO)c2c(n1)c(C)nn2CC`, the values for the Percent Effect in experiment [1] and in experiment [2] were -5.08% and -4.19%, respectively.

As for `Cc1nnc(N2CC[C@H](OCC3CC3)[C@@H](Cc3ccccc3)C2)s1`, the Percent Effect in experiment [1] is 9.93%; in experiment [2], -15.5%.

`CCn1ccnc1-c1nc2cc(S(=O)(=O)N3CCCC3)ccc2n1C`: the results for the Percent Effect in experiment [1] and in experiment [2] were -4.2% and -15.7%, respectively.

On to `CN(C)CCN1C[C@@H]2CN(C(=O)c3ccsc3)C[C@@H]2C1=O`, for which the Percent Effect was -4.34% in experiment [1] and -40.9% in experiment [2].

For `CC(O)CN1CCN(C(=O)c2ccc(Cn3cccc3)cc2)CC1` (stereo not given), the Percent Effect in experiment [1] was determined as 11%; in experiment [2], 19.4%.

Turning to `c1ccc(CCN2CCOC(Cn3cccn3)C2)nc1` (stereo not given), the Percent Effect in experiment [1] is -0.259%; in experiment [2], 0.927%.

In the case of `CC(O)CNC(=O)NCc1cccnc1OC1CCCC1` (stereo not given), the Percent Effect in experiment [1] is -4.34%; in experiment [2], -12.4%.

Regarding `COc1ccc(C(=O)N2CCCC(CNS(C)(=O)=O)C2)cc1F` (stereo not given), the Percent Effect is 1.03% in experiment [1] and 22.9% in experiment [2].

`CCc1nc(CNCC2CCCN2c2cc(NC)ncn2)cs1` (stereo not given): the Percent Effect in experiment [1] was -0.456%; in experiment [2], -5.66%.

`Cc1cccc(-n2c(C)cc(C(=O)N3CCn4c(C)nnc4C3)c2C)c1`: the Percent Effect in experiment [1] was 3.51%; in experiment [2] it was 36.2%.

`COc1ccc2c(c1)CCN(CCC(=O)NC1CCCCC1)CC2`: the Percent Effect in experiment [1] is -0.993%; in experiment [2], -9.64%.

Consider `COc1ccccc1N1CCC(CNCc2cccc(O)c2)C1` (stereo not given), for which the Percent Effect was 2.22% in experiment [1] and -10.3% in experiment [2].

On to `Cc1cnn(CC2CCCN2C(=O)c2cc3ccccc3[nH]c2=O)c1` (stereo not given), for which the Percent Effect in experiment [1] is -1.15%; in experiment [2], 22.9%.

In the case of `COC(=O)c1ccc(N2CCN(CCC(=O)NC(N)=O)C(C)C2)cc1` (stereo not given), the Percent Effect in experiment [1] was 3.04%; in experiment [2] it was 25.6%.

Turning to `Cc1cnccc1CN1C[C@@H](O)[C@H](Oc2cccc(F)c2)C1`, the Percent Effect in experiment [1] was -1.59%; in experiment [2], -1.74%.
